Assay results reported in PubChem BioAssay (EPA / NIEHS).
Calls of active or inactive are those of the source. How the source made its calls: active means hit-call score of the fitted dose curve at least 0.9, where 1 is the maximum; inactive means score below 0.9.

What was measured:
[1] = ATG_CRE_CIS: Attagene CIS-FACTORIAL HepG2 Assay for human cAMP Responsive Element (CRE) binding protein 3 (AID 2282926); details: HepG2 CRE cis-reporter, Attagene multiplexed mRNA; actives raise or lower the signal
Summary of the method: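 Transfected HepG2 were treated for 24 hours, then RNA was extracted and reporter cDNA amplified with sequence-specific primers. Labelled fragments were separated by capillary electrophoresis, and the CRE signal was fitted bidirectionally with DMSO as baseline.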

[2] = biological target: CCAAT/enhancer-binding protein beta (Homo sapiens) (UniProt P17676); test: ATG_C_EBP_CIS: Attagene CIS-FACTORIAL HepG2 Assay for human CCAAT/Enhancer Binding Protein (C/EBP) beta (AID 2282927); details: HepG2 Attagene cis-factorial transcription factor reporter; actives raise or lower the signal
Summary of the method: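 Transiently transfected HepG2 (MRTU library, endogenous TF-driven promoters); 24 h dosing; total RNA → oligo(dT) RT → PCR → 6-FAM primer extension → HpaI digest → CE; fit bidirectionally vs DMSO.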

[3] = ATG_CMV_CIS: Attagene CIS-FACTORIAL HepG2 Assay for human CMV (Internal Marker) (AID 2282928); details: HepG2 CMV promoter reporter, transcription factor profiling; actives raise or lower the signal;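 further: endpoint acts as a background internal control marker rather than a target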
Summary of the method: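 HepG2 cells transiently transfected with multiple cis-regulated reporter units; 24 h compound exposure. Reporter mRNA quantified by RT-PCR, 6-FAM primer-extension labeling, HpaI digestion and capillary electrophoresis; bidirectional fitting against DMSO baseline.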

[4] = ATG_DR4_LXR_CIS: Attagene CIS-FACTORIAL HepG2 Assay for human Liver X Receptor (LXR), DR4 submotif (AID 2282929); details: HepG2 Attagene DR4 cis-reporter, mRNA transcription; actives raise or lower the signal
Summary of the method: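 Cells were transfected with multiple reporter transcription units, exposed to chemicals for 24 hours, then lysed for RNA. Reporter mRNA induction was measured by RT-PCR with capillary electrophoresis detection and fitted in both directions relative to DMSO.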

[5] = ATG_AP_1_CIS: Attagene CIS-FACTORIAL HepG2 Assay for human Activator Protein 1 (AP-1) (AID 2282931); details: HepG2 Attagene cis-factorial AP-1 reporter mRNA; actives raise or lower the signal
Summary of the method: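 Endogenous transcription-factor activity in human HepG2 liver cells is read through a cis-promoter reporter transcript, sampled 24 h after dosing. Detection uses RT-PCR with capillary electrophoresis; values come from bidirectional fitting relative to DMSO.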

[6] = ATG_AP_2_CIS: Attagene CIS-FACTORIAL HepG2 Assay for human Activator Protein 2 (AP-2) (AID 2282932); details: HepG2 AP-2 cis-reporter, Attagene transcription factor profiling; actives raise or lower the signal
Summary of the method: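 HepG2 cells transiently transfected with cis-element reporter units and exposed for 24 h. Reporter mRNA measured by RT-PCR, FAM labelling, HpaI digestion and capillary electrophoresis. Changes in either direction fitted relative to DMSO.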

[7] = ATG_BRE_CIS: Attagene CIS-FACTORIAL HepG2 Assay for human Bone Morphogenetic Protein (BMP) Response Element (BRE) (AID 2282933); details: HepG2 BMP response element reporter, Attagene transcription factor profiling; actives raise or lower the signal
Summary of the method: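 HepG2 cells transiently transfected with multiplexed cis-element reporter units were dosed with chemical for 24 h. Reporter mRNA was measured by RT-PCR with fluorescent labelling, HpaI digestion and capillary electrophoresis; bidirectional fitting relative to DMSO.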

[8] = biological target: Retinoic acid receptor alpha (Homo sapiens) (UniProt P10276); test: ATG_DR5_RAR_CIS: Attagene CIS-FACTORIAL HepG2 Assay for human Retinoic Acid Receptor Alpha (RARE), DR5 submotif (AID 2282934); details: HepG2 Attagene cis-factorial RARE DR5 reporter, mRNA; actives raise or lower the signal
Summary of the method: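 Read-out: DR5-driven reporter transcript measured by RT-PCR, 6-FAM primer extension, HpaI digest and capillary electrophoresis. Human HepG2 liver cells carry transiently transfected cis-element reporter constructs; dosing lasts 24 h. Gain or loss of signal fitted against DMSO baseline.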

[9] = biological target: Transcription factor E2F1 (Homo sapiens) (UniProt Q01094); test: ATG_E2F_CIS: Attagene CIS-FACTORIAL HepG2 Assay for human E2F Transcription Factor 1 (AID 2282935); details: HepG2 Attagene cis-reporter, E2F reporter RNA transcripts; actives raise or lower the signal
Summary of the method: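 Endogenous E2F1 activity read through cis-promoter reporter units transfected into HepG2. After 24 h compound treatment, reporter mRNA measured by RT-PCR, HpaI digestion and capillary electrophoresis. Bidirectional fit versus DMSO.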

[10] = ATG_E_Box_CIS: Attagene CIS-FACTORIAL HepG2 Assay for human Enhancer Box (E-box) (AID 2282936); details: HepG2 E-box cis-reporter transcription, actives raise or lower the signal
Summary of the method: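 HepG2 cells transiently transfected with multiplexed cis-element reporter units, dosed 24 h; reporter mRNA quantified by RT-PCR, 6-FAM labelling, HpaI digestion and capillary electrophoresis. E-box (USF1) signal fitted bidirectionally vs DMSO.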

[11] = ATG_M_61_CIS: Attagene CIS-FACTORIAL HepG2 Assay for M61 Transcription Factor (Internal Marker) (AID 2282937); details: HepG2 Attagene CIS-FACTORIAL M61 internal marker reporter; actives raise or lower the signal
Summary of the method: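 Cells were transfected with reporter units under cis-regulatory promoters, treated with chemicals for 24 h, then lysed for RNA. Reporter transcripts were quantified by RT-PCR and capillary electrophoresis, and activity was fitted bidirectionally against DMSO.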

[12] = ATG_EGR_CIS: Attagene CIS-FACTORIAL HepG2 Assay for human Early Growth Response 1 (EGR1) (AID 2282938); details: HepG2 Attagene CIS-FACTORIAL EGR reporter mRNA; actives raise or lower the signal
Summary of the method: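 Endogenous TF activity in HepG2 liver cells was gauged through cis-promoter reporter constructs transiently transfected. After 24 h dosing, reporter mRNA was quantified by RT-PCR and capillary electrophoresis, and curves fitted in both directions versus DMSO.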

[13] = ATG_M_19_CIS: Attagene CIS-FACTORIAL HepG2 Assay for M19 Transcription Factor (Internal Marker) (AID 2282939); details: HepG2 Attagene CIS-FACTORIAL M19 internal marker reporter; actives raise or lower the signal
Summary of the method: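 HepG2 cells transiently transfected with cis-regulated multiple reporter transcription units were dosed for 24 h; reporter mRNA was quantified by RT-PCR, 6-FAM primer-extension labelling, HpaI digestion and capillary electrophoresis, with bidirectional fitting against DMSO baseline.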

[14] = ATG_Ets_CIS: Attagene CIS-FACTORIAL HepG2 Assay for human Erythroblast Transformation Specific (ETS) (AID 2282941); details: HepG2 ETS cis-reporter transcription, actives raise or lower the signal
Summary of the method: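 HepG2 cells transiently transfected with cis-promoter reporter transcription units were dosed for 24 h; reporter mRNA was measured by RT-PCR, 6-FAM primer extension, HpaI digestion and capillary electrophoresis, with bidirectional fitting against DMSO baseline.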

[15] = ATG_FoxO_CIS: Attagene CIS-FACTORIAL HepG2 Assay for human Forkhead box O (FoxO) (AID 2282943); details: HepG2 Attagene cis-reporter, FoxO element, mRNA; actives raise or lower the signal
Summary of the method: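 Read-out: fluorescence of 6-FAM-labelled reporter cDNA fragments resolved by capillary electrophoresis. Transiently transfected HepG2 cells were dosed for 24 h; activity fitted in both directions relative to DMSO controls.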

[16] = ATG_GATA_CIS: Attagene CIS-FACTORIAL HepG2 Assay for human GATA Binding Protein (AID 2282944); details: HepG2 GATA cis-element reporter, Attagene multiplex mRNA; actives raise or lower the signal
Summary of the method: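 HepG2 cells transiently transfected with multiplexed cis-element reporter units reflecting endogenous transcription factor activity; reporter mRNA measured after 24 h dosing by RT-PCR, 6-FAM labeling, HpaI digestion and capillary electrophoresis. Bidirectional fitting versus DMSO baseline.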

[17] = ATG_GLI_CIS: Attagene CIS-FACTORIAL HepG2 Assay for human Zinc Finger Protein GLI1 (AID 2282945); details: HepG2, Attagene cis-factorial reporter mRNA, GLI element; actives raise or lower the signal
Summary of the method: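 Transiently transfected HepG2 cells report endogenous transcription factor activity via cis-element-driven reporter units. After 24 h compound exposure, reporter mRNA was measured by RT-PCR with capillary electrophoresis; bidirectional fitting against DMSO baseline.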

[18] = biological target: Aryl hydrocarbon receptor (Homo sapiens) (UniProt P35869); test: ATG_Ahr_CIS: Attagene CIS-FACTORIAL HepG2 Assay for human Aryl Hydrocarbon Receptor (Ahr) (AID 2282930); details: HepG2 AhR cis-factorial reporter transcription; actives raise or lower the signal
Summary of the method: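 Read-out: reporter mRNA quantified by RT-PCR with fluorescent primer extension and capillary electrophoresis. Human HepG2 liver cells carried transfected cis-promoter reporter units and were exposed to chemical for 24 h; gain or loss fitted relative to DMSO.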

[19] = biological target: Hepatocyte nuclear factor 3-beta (Homo sapiens) (UniProt Q9Y261); test: ATG_FoxA2_CIS: Attagene CIS-FACTORIAL HepG2 Assay for human Forkhead box A2 (FOXA2) (AID 2282942); details: HepG2 cis-reporter transcription factor activity, 24 h; actives raise or lower the signal
Summary of the method: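 Endogenous transcription factor activity was read in HepG2 cells carrying transiently transfected cis-promoter reporter units. After 24 h dosing, reporter mRNA was quantified by RT-PCR and capillary electrophoresis, and values fitted bidirectionally versus DMSO.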

Measured: outcome

Sequence of CCAAT/enhancer-binding protein beta (Homo sapiens) (P17676 whole entry, looked up): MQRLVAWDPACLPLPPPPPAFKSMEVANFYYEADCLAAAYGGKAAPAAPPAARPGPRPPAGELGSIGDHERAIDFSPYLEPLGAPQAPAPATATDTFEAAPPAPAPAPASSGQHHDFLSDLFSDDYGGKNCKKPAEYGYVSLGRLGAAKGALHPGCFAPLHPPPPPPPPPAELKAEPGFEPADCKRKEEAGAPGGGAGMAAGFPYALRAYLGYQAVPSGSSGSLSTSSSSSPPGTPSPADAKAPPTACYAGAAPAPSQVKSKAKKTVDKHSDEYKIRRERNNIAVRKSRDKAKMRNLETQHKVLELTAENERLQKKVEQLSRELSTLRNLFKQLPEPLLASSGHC
Sequence of Retinoic acid receptor alpha (Homo sapiens) (P10276 whole entry, looked up): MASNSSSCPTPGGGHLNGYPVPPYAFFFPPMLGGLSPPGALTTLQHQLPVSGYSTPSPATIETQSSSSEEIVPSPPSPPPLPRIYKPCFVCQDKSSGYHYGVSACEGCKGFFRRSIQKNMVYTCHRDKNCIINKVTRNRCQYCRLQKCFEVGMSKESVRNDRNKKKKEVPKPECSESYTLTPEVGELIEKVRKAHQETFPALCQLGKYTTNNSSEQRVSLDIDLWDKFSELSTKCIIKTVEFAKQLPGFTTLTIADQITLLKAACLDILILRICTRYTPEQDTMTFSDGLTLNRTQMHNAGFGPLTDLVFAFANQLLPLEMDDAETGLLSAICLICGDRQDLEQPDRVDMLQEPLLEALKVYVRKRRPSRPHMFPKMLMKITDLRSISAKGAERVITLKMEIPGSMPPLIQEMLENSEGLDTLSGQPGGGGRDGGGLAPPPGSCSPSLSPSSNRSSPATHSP
Sequence of Transcription factor E2F1 (Homo sapiens) (Q01094 whole entry, looked up): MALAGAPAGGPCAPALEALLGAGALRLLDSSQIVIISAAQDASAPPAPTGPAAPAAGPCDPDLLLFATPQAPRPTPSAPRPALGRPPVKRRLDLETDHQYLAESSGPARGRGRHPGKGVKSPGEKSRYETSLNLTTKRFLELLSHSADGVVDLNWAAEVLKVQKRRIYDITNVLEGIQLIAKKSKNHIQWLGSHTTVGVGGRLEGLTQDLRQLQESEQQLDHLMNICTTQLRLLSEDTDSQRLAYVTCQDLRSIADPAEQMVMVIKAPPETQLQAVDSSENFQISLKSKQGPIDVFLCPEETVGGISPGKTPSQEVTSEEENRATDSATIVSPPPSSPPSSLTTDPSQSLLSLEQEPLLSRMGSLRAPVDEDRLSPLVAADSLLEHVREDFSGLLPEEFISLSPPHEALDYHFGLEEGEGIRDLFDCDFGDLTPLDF
Sequence of Hepatocyte nuclear factor 3-beta (Homo sapiens) (Q9Y261 whole entry, looked up): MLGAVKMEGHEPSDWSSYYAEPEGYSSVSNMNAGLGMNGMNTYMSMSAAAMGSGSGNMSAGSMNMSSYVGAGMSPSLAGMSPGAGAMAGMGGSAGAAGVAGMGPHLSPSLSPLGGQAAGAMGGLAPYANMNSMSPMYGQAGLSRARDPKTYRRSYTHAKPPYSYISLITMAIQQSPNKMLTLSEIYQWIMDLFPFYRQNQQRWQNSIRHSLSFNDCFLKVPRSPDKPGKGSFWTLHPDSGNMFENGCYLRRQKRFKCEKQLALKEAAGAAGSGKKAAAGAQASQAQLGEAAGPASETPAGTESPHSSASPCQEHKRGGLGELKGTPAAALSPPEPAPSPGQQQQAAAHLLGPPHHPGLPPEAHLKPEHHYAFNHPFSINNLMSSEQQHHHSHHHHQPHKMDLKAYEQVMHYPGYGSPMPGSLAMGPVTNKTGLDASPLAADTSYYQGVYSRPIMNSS
Sequence of Aryl hydrocarbon receptor (Homo sapiens) (P35869 whole entry, looked up): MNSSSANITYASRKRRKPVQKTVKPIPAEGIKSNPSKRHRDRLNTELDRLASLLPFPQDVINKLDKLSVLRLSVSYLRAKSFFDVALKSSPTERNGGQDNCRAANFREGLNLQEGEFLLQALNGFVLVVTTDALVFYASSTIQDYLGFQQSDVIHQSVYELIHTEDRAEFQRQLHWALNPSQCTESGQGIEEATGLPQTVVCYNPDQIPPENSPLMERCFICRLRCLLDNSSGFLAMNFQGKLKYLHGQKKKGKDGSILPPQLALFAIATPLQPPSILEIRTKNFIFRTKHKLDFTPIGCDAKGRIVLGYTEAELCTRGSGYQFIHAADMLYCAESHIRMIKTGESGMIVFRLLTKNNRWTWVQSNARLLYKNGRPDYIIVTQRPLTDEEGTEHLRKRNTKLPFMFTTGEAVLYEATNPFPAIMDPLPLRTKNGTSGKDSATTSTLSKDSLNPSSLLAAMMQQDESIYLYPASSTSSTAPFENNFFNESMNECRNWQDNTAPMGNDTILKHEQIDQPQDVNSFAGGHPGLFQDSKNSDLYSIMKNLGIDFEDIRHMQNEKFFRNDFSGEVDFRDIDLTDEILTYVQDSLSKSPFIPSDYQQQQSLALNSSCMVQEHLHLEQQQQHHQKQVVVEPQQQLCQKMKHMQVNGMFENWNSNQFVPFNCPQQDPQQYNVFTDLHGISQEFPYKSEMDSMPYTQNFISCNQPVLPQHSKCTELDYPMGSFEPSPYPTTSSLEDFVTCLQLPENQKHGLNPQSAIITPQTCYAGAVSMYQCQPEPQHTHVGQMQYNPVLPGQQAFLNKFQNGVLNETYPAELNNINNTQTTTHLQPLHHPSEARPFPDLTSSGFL

CCC1(c2ccccc2)C(=O)NCNC1=O
not listed: [18] | [19]
inactive: all other assays above

C=C(C)C(=O)OCCOCCOCCOCCOC(=O)C(=C)C
not listed: [5] | [6]
inactive: all other assays above

C=C1C[C@]23C[C@@]1(O)CC[C@H]2[C@@]12C=C[C@H](O)[C@@](C)(C(=O)O1)[C@H]2[C@@H]3C(=O)O
not listed: [10] | [15] | [18]
inactive: all other assays above

CCCCC1CCC(O)CC1 (configuration not stated)
not listed: [10] | [18]
inactive: all other assays above
